Screening results deposited in PubChem by several laboratories.
Sa ugtP lethal – kills S. aureus RN4220 lacking UgtP; AID 1259309; S. aureus RN4220 ugtP deletion, OD600 growth, 16 h; growth inhibition, % (no concentration beside the values); actives 0.54% (n = 330,000); in the data active = growth inhibition above about 68%;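 note: plate controls were untreated wells for no effect and antibiotic for full effect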
RN4220 kill – kills Staphylococcus aureus RN4220 | S. aureus RN4220 growth, OD600, 16 h | inhibition, % (concentration not given with the values) | actives 0.33% (n = 330,000); in the data active = inhibition above about 85%;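 note: plate controls were untreated cells for no effect and reference antibiotic for full effect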
BJeLR viability – BJeLR cell viability loss; BJeLR (HRASV12) viability, CellTiter-Glo ATP luminescence, 48 h; inhibition, % (no concentration beside the values); actives 0.17% (n = 300,000); in the data active = inhibition above about 50%
SSB-PriA inh – K. pneumoniae PriA-SSBct interaction inhibition; AlphaScreen SSBct-PriA binding, biotinylated peptide; inhibition, % at 33 µM; actives 0.6% (n = 430,000); AID 1272365; in the data active = inhibition mostly above about 37%, no sharp cut-off; inactive = mostly below about 20%;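 note: plate controls were negative control peptide for no effect and reference peptide for full effect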
MazF activator – activators of E. coli MazEF toxin-antitoxin RNase | P0AE70 | FAM/BHQ RNA-DNA oligo cleavage fluorescence, 5 h | activation, % at 20 µM | actives 0.32% (n = 350,000); in the data active = activation above about 50%
Target sequence (P0AE70 whole entry, looked up): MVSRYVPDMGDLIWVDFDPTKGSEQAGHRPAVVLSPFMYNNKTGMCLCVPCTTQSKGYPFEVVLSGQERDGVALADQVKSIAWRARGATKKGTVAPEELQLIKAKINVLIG
* marks the source's active call; other numbers are inactive results; i = inactive; / = no result shown; ! = not active in a repeat. An excerpt weighted towards active compounds, which were near 1.2% of everything screened.

SMILES | Sa ugtP lethal | RN4220 kill | BJeLR viability | SSB-PriA inh | MazF activator
CC1=CC(C)(C)N(S(=O)(=O)c2ccc(C)cc2)c2cc(C)ccc21 | 58.3 | -0.7 | 54.9* | -29.1 | -8.0
COc1ccc2ccc(O)c(CN3CCN(S(=O)(=O)c4cc([N+](=O)[O-])ccc4C)CC3)c2c1 | 3.8 | 2.9 | / | -2.5 | -16.3
CC(C)N1CCC(CNC(=O)c2ccc(C(C)(C)C)cc2)CC1 | / | / | / | -21.0 | /
O=C(Cc1ccccc1)Nc1ccc(Nc2ccc(-n3cccn3)nn2)cc1 | / | / | / | 52.0* | /
O=S(=O)(c1ccc(F)cc1)N1CCN(c2ccc(-c3ccccc3)nn2)CC1 | 1.0 | 8.5 | 3.0 | -17.1 | 63.1*
Cc1cccn2c(=O)c3cc(C(=O)NCCc4ccccc4)c(=N)n(Cc4ccco4)c3nc12 | 2.1 | 0.3 | 6.5 | -2.7 | 6.2
CCOC(=O)CC1c2cc(F)ccc2S(=O)(=O)N1Cc1ccc(OC)cc1 (stereo unspecified) | 10.2 | 5.3 | / | / | /
O=C(N/N=C/c1cc([N+](=O)[O-])ccc1O)C1CC1 | / | / | 1.5 | / | 1.2
CCCC(CCC)=NNc1ccc(S(=O)(=O)Nc2ccccc2OC)cc1[N+](=O)[O-] | -10.9 | -4.7 | -0.9 | 41.2* | 0.3
CCC(SC1=N/C(=C/c2ccccc2)C(=O)N1c1ccccc1)C(=O)Nc1cc(C)on1 (stereo unspecified) | 4.9 | 3.1 | -3.4 | 2.1 | 9.6
Cn1cccc1/C=C1\CC(C(C)(C)C)C/C(=C\c2cccn2C)C1=O (stereo unspecified) | -2.8 | 0.1 | -15.4 | 6.3 | 107.8*
CC(=O)Nc1ccc(-c2sc(Nc3ccccc3)n[n+]2C)cc1 | -0.8 | 6.6 | -8.6 | -7.7 | 4.4
COc1ccc(N=Nc2c(C)[nH]c3ccccc23)cc1 | 81.7* | -2.0 | -7.5 | 21.4 | 12.0
CCOC(=O)CCc1c(C)c2ccc(OCC(=O)N3CCOCC3)c(C)c2oc1=O | -5.6 | 0.9 | -2.3 | -6.3 | -1.3
Cc1cc2cc(CNC(=O)Nc3ccccc3)ccc2[nH]1 | -6.3 | -2.8 | -2.6 | 44.0*! | 3.4
CN(CC(=O)Nc1ccc(F)c(F)c1F)C(=O)C1CSC2(C)CCC(=O)N12 (stereo unspecified) | -2.1 | -1.3 | / | 7.2 | 5.6
O=C(NN=Cc1cc([N+](=O)[O-])ccc1O)C1CCCCC1 | 85.6* | 94.7* | / | 4.0 | /
Nc1nnc(SCC(=O)c2ccco2)s1 | -3.1 | -1.0 | 0.9 | -3.2 | 7.6
CCOc1ccc(-c2nnc3ccc(SCC(=O)N4CCC(C)CC4)nn23)cc1 | / | / | / | -7.0 | /
COC(=O)C1C[C@@]1(C)C(NP(=O)(c1ccccc1)c1ccccc1)c1ccccc1 (stereo partly specified) | 0.5 | 2.7 | / | / | /
Cc1ccc(CSc2nnc(-c3ccccn3)n2N)cc1 | 1.1 | 2.6 | 2.6 | -4.1 | 1.1
Cc1occc1-c1nnc(SCC(=O)c2ccccc2)n1CC1CCCO1 (stereo unspecified) | -18.3 | 2.9 | -2.6 | -16.6 | -1.4
Cn1nc(-c2ccccc2NC(=O)c2ccc(Cn3ccnc3)cc2)ccc1=O | / | / | / | 1.0 | /
Cn1cc(C(c2ccccn2)c2cn(C)c3ccccc23)c2ccccc21 | 48.5 | -12.2 | 22.0 | 50.0* | -10.5
OCCN(Cc1ccccc1)Cc1ncccc1O | 0.3 | -0.8 | / | -2.2 | -1.5
SMILES | Sa ugtP lethal | RN4220 kill | BJeLR viability | SSB-PriA inh | MazF activator
CCOC(=O)/C(C#N)=C\c1cn(C)c2ccccc12 | -8.5 | 4.1 | 0.4 | -30.1 | 2.6
CCOc1cc2c3c(c1)C1(OCCO1)C(=O)N3C(C)(C)CC2C (stereo unspecified) | 2.0 | 1.6 | -1.0 | 0.1 | -1.9
CCN1CCCc2cc(CCNC(=O)c3ccc(OC)c(OC)c3)ccc21 | / | / | / | 64.0* | /
O=[N+]([O-])c1ccc(NN=Cc2cc(Br)ccc2O)nc1 | 93.2* | 58.9 | / | -2.9 | 13.0
CCCN1CCCc2cc(CCNS(=O)(=O)c3ccc(F)cc3F)ccc21 | / | / | / | 78.5* | /
O=C(Nc1nc(-c2ccccc2)cs1)c1ccccc1[N+](=O)[O-] | / | / | / | 84.4* | /
CN(C)NC(=S)Nc1ccc2nc(-c3ccccn3)c(-c3ccccn3)nc2c1 | 4.6 | 1.6 | 2.8 | 78.9* | -20.6
O=C(Nn1c(=O)[nH]c2ccsc2c1=O)c1ccccc1 | 100.2* | 97.8* | 4.5 | -7.2 | -0.8
CCCCCCCCC(=O)NNC(=O)c1c(O)c2ccccc2n(CCC)c1=O | 98.0* | 98.1* | -3.9 | -12.7 | 2.4
COC(=O)C1=C(c2ccc(F)cc2OCc2ccccc2)C[C@@H]2CC[C@H]1N2C(=O)NCc1ccc(N(C)C)cc1 | / | / | / | 45.9* | 1.6
O=C(CC(Sc1ccc(Br)cc1)C(=O)O)c1ccc(F)cc1 (stereo unspecified) | 91.7* | 42.6 | -7.4 | -19.4 | -5.3
Cc1onc(-c2ccccc2)c1C(=O)N/N=C/c1cc2c(cc1Br)OCO2 | / | / | 1.6 | / | 0.9
COc1cccc(C(=O)Nc2ccc3c(c2)C(=O)NC3=O)c1 | 6.7 | 4.5 | 12.1 | -15.4 | 1.6
Cc1nc(N)nc(-c2ccccn2)n1 | / | / | / | 19.5 | /
Cc1cc2cc(CNC(=S)Nc3ccc(OC(F)F)cc3)ccc2[nH]1 | -7.9 | 12.1 | 7.6 | 73.3* | 16.4
CC(C)(C)c1ccc(C(=O)NC(=S)NNC(=O)c2cccs2)cc1 | 92.4* | 86.2* | 15.4 | 22.4 | 3.3
CC(C)c1ccc(NC(=O)C(=O)NCC(c2cccn2C)N2CCc3ccccc3C2)cc1 (stereo unspecified) | / | / | / | 0.0 | /
